Bioassay records (PubChem BioAssay)
Sampled rows, rich in hits. Any-hit rate of the full collection: about 3.7%.
MazEF act: MazEF (E. coli) toxin RNase activation; 350,000 compounds, 0.32% hits; P0AE70; activation, % at 20 µM; FAM/BHQ RNA-DNA oligo cleavage fluorescence, 5 h; in the data active means activation above about 50%
BoNT-F LC inh: BoNT F light chain protease inhibition | Multiplex microsphere protease cleavage assay, flow cytometry | inhibition, % at 10 µM | 360,000 compounds, 0.22% hits | AID 588497; in the data active means inhibition above about 35%, passing the limit was not always enough; inconclusive means no clear call, values can overlap the other calls; further: plate controls were buffer without enzyme for full effect and enzyme alone for no effect
Autofluor counter: flagged as autofluorescent in microsphere protease counterscreen; compound autofluorescence counterscreen, microsphere flow cytometry; hits give high values; fluorescence intensity (concentration not given with the values); 360,000 compounds, 3.1% hits; AID 624483; in the data active means fluorescence intensity above about 16000; inconclusive means no clear call, values can overlap the other calls
Anthrax LF prot: inhibitors of Bacillus anthracis lethal factor protease; 360,000 compounds, 0.12% hits; AID 588501; P15917; multiplex microsphere protease cleavage assay, LF; inhibition, % at 10 µM; in the data active means inhibition above about 30%; inconclusive means no clear call, values can overlap the other calls; further: plate controls were buffer without enzyme for full effect and enzyme alone for no effect
Target sequence (P15917 whole entry, looked up): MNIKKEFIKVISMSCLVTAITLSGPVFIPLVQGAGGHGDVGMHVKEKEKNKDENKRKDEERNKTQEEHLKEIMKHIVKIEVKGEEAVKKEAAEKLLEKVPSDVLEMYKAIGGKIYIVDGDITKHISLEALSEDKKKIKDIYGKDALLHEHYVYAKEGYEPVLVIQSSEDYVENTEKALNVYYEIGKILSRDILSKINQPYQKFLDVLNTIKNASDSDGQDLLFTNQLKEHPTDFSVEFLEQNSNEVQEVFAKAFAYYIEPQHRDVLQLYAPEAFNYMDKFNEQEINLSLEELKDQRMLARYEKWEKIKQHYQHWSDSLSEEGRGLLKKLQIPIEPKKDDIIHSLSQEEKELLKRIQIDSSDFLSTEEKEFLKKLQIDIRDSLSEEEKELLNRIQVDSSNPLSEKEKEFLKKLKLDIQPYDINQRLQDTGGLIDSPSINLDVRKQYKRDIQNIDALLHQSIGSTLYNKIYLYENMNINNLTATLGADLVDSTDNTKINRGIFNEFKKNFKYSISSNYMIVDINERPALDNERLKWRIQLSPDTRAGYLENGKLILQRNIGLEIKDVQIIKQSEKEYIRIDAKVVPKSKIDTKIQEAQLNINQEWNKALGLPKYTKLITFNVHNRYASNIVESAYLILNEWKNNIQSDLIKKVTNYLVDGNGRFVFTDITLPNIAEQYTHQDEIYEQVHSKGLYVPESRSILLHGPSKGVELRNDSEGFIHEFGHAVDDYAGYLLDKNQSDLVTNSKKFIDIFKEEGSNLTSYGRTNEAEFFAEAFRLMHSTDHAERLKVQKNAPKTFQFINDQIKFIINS
BoNT A protease: BoNT A light chain protease inhibition; multiplex microsphere protease substrate cleavage, flow cytometry; inhibition, % at 10 µM; 360,000 compounds, 0.17% hits; AID 588499; in the data active means inhibition above about 30%; inconclusive means no clear call, values can overlap the other calls; further: plate controls were buffer without enzyme for full effect and enzyme alone for no effect
BoNTA LC inh 1: inhibitors of Botulinum neurotoxin A light chain protease | shares compounds with BoNT-F LC inh | multiplex microsphere protease assay, flow cytometry | inhibition, % at 10 µM | 720 compounds, 3% hits; in the data active means inhibition above about 32%
BoNT-F LC CP1: BoNT/F light chain protease inhibition | shares compounds with BoNT-F LC inh | multiplex microsphere protease cleavage assay, flow cytometry | inhibition, % at 10 µM | 720 tested, under 10 active
LF protease CP1: inhibitors of Bacillus anthracis lethal factor protease; inhibition, % at 10 µM; multiplex microsphere protease cleavage assay, LF; shares compounds with BoNT-F LC inh; 720 tested, under 10 active
Numbers without * were called inactive; ? = inconclusive; / = no result shown. Unless noted, how the calls were made is not given here.

SMILES	MazEF act	BoNT-F LC inh	Autofluor counter	Anthrax LF prot	BoNT A protease	BoNTA LC inh 1	BoNT-F LC CP1	LF protease CP1
c1coc(-c2nn3c(-c4ccco4)nnc3s2)c1	6	/	/	/	/	/	/	/
Cc1ccc2nc(SCC(=O)c3c[nH]c4ccccc34)[nH]c2c1	21	-17	5287	14	58*	20	-19	17
CCCC(=O)Nc1nnc(SCC(=O)NCc2ccc3c(c2)OCO3)s1	5	40*	4423	-4	7	-1	-6	-5
Cc1ccc(C(=O)Nc2ccc(NC(=O)c3ccccc3Cl)c(C)c2)cc1	10	6	3920	2	0	/	/	/
c1ccc(-c2ncc3ccccn23)cc1	0	-2	5898	-1	2	0	-7	1
CCn1c2ccccc2c2cc(NC(=O)c3ccc(Br)o3)ccc21	9	10	4789	43*	77*	5	-10	-2
COc1ccc(-n2c(C)nnc2SCC(=O)N2CCOCC2)cc1	2	47*	3824	0	-4	1	2	-2
CCCN1Cc2cccc(C(=O)NCCc3ccccc3)c2C1=O	-4	?	4414	-15	-4	/	/	/
COc1ccc(CCNC(=O)C2CCN(C(=O)c3ccc(Br)cc3)CC2)cc1OC	3	-9	3834	3	-4	/	/	/
CCCCCC(=O)Nc1ccc(S(=O)(=O)Nc2cc(OC)nc(OC)n2)cc1	-2	39*	3600	-2	2	-1	-2	2
COc1ccc2nc(C)cc(Nc3ccc(C(=O)O)cc3)c2c1	9	39*	3557	-3	-2	-1	-3	2
Cc1cc(C(=O)Nc2cc(C(C)(C)C)on2)c(C)o1	-4	?	5818	100*	-1	0	-1	-2
O=C(NC1CCCC1)C(c1cccnc1)N(Cc1ccccc1)C(=O)c1csnn1 (stereo not given)	0	43*	3682	6	1	0	0	1
CNC(=S)N(CCCn1ccnc1)Cc1c(F)cccc1Cl	16	-7	3223	-10	-2	/	/	/
Clc1ccccc1-c1nnc2n1CCCCC2	4	-17	3259	37*	-10	0	5	2
Cc1ccc2[nH]c(CNC(=O)C3CCCCC3)cc2c1	-3	-86	2959	3	93*	-1	-10	-2
O=C(O)c1ccc(NS(=O)(=O)c2ccc(C(=O)Nc3ccccc3)cc2)cc1	0	-4	6786	3	-4	1	0	3
Cc1nn(C)c(C)c1NC(=O)c1cc2nc(-c3ccco3)cc(C(F)(F)F)n2n1	7	-1	3882	-4	0	0	0	4
c1ccc(OCCCCn2cnc3ccccc32)cc1	-2	-3	2853	-10	0	/	/	/
CCN(CC)c1ccc(C=Nc2ccccc2)c(O)c1	-1	28	3510	25	26	/	/	/
COc1cc2c(cc1OC)CN(CCC(C)c1ccc(Cl)cc1)CC2 (stereo not given)	-8	/	/	/	/	/	/	/
Fc1ccccc1/C=N/NC(=S)Nc1ccc(Cl)cc1Cl	-5	-5	10982	-2	0	/	/	/
COc1cc(NC(=O)CCc2nc(-c3cccs3)no2)cc(OC)c1OC	11	42*	3912	8	2	0	-5	1
COC(=O)CSc1nc(N)c2c3c(sc2n1)C(c1ccccc1)SC(c1ccccc1)C3 (stereo not given)	-11	1	2397	7	30*	2	2	-3
O=C(O)c1cc(-c2ccc(/C=N/N3C(=O)C4C5C=CC(C6CC56)C4C3=O)o2)ccc1Cl (stereo not given)	5	0	4399	-5	0	/	/	/
SMILES	MazEF act	BoNT-F LC inh	Autofluor counter	Anthrax LF prot	BoNT A protease	BoNTA LC inh 1	BoNT-F LC CP1	LF protease CP1
c1ccc(-c2ccc(CNC3CC3)cc2)cc1	3	-23	4228	-14	-2	/	/	/
O=C(CCC1CCCC1)NCCS(=O)(=O)N1CCN(c2ccccc2)CC1	5	2	6691	-2	-2	/	/	/
CCOC(=O)c1[nH]c(C)c(C(=O)N2CCN(c3ccc(OC)cc3)CC2)c1C	-6	-1	2178	-2	0	/	/	/
COC(=O)c1c(NC(=O)c2ccccc2[N+](=O)[O-])sc2c1CC(C)(C)NC2(C)C	0	70*	6297	34*	8	0	-2	5
Cc1c(C(=O)Nc2nccs2)sc2nc(-c3cccs3)cc(C(F)(F)F)c12	-3	11	14857	37*	39*	12	-4	6
COc1ccc(CC2(CO)CCN(S(=O)(=O)c3sccc3C)CC2)cc1	-1	38*	4205	-6	6	1	-7	1
COC(=O)c1ccc(CNC(=O)CCc2c[nH]c3ccccc23)cc1	-2	81*	3982	10	4	0	6	1
Cc1ccccc1Cn1cc(NC(=O)c2cc3nc(-c4ccco4)cc(C(F)(F)F)n3n2)cn1	-6	12	2908	-2	0	1	0	-3
O=c1[nH]c2ccc(S(=O)(=O)Nc3ccccc3O)cc2[nH]1	26	-1	3478	15	2	/	/	/
O=C(Nc1ccc2nc3ccccc3nc2c1)c1ccccc1	-3	26	2248	23	63*	39*	11	28
Nc1cc(N)nc(SCC(=O)Nc2ccccc2)n1	4	-41	5387	-1	-3	/	/	/
COc1ccccc1CNC(=O)Cc1c[nH]c2ccccc12	8	36*	2995	-6	1	-1	-1	2
Oc1ccccc1-c1nc2ccccc2nc1-c1ccccc1	3	1	5138	-4	0	/	/	/
COc1cc(OC)c(CN2CCc3c([nH]c4ccccc34)C2)cc1Br	19	?	26222*	-10	51*	-1	-6	-6
CN(C)CCN(CC1CCCN(Cc2ccccc2F)C1)C(=O)c1ccc(Cl)cc1 (stereo not given)	11	44*	3527	9	2	0	-4	0
CCn1c(SCc2ccccc2)nnc1C1CCN(S(=O)(=O)c2ccc(OC)cc2)CC1	0	35*	3835	-1	0	-1	-4	3
c1ccc(Cn2c(CN3CCCC3)nc3ccccc32)cc1	1	34	6747	-2	3	-1	0	2
CCOc1ccc(/C=C/C2=Cc3c(sc(NC(=O)CSc4n[nH]c(N)n4)c3C#N)C(C)(C)C2)cc1	22	37*	7061	58*	85*	29	6	20
Cn1cc(Cl)c(C(=O)OCC(=O)Nc2ccc(S(N)(=O)=O)cc2)n1	-24	-5	3027	14	-1	/	/	/
O=C(O)C1c2ccccc2C(=O)N(Cc2ccc(F)cc2)C1c1ccncc1 (stereo not given)	-1	/	/	/	/	/	/	/
COCCCNCCCCOc1ccc(Br)cc1C	6	36*	2506	-1	5	5	-10	-2
C[C@H](CO)N1C[C@H](C)[C@@H](CN(C)C(=O)Cc2ccccc2)OCCCC[C@H](C)Oc2ccc(NC(=O)NC3CCCCC3)cc2C1=O	5	2	3916	2	-1	/	/	/
